RAD52 inh: RAD52 DNA annealing inhibitors, primary screen, biochemical, FRET, single point, set 2 | recombinant RAD52 DNA annealing, FRET fluorescence | inhibition, % at 18.7 µM | 0.46% of 360,000 active | AID 651710, 2012;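 active means every replicate showing at least 50% inhibition; inconclusive means mean inhibition at least 50% but not in every replicate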
NSD2 HMT inh: NSD2 histone methyltransferase inhibitors, primary screen, biochemical, AlphaScreen, single concentration, set 2; Histone-lysine N-methyltransferase NSD2 (Homo sapiens), O96028; inhibition, % at 12.5 µM; AID 743445, 2014; 0.54% of 310,000 active; NSD2 peptide methylation, 120 min; in the data active means inhibition above about 50%
miR122 inh: miR-122 Renilla sensor signal increase in Huh7, primary screen, miR-122 inhibitor project, cell-based, single point, plate reader; Huh7 miR-122 Renilla luciferase sensor, 48 h; neutral wells = 0, positive control = 100; activation (reporter increase), % at 12.5 µM; 0.3% of 340,000 active;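 active means mean replicate activation score at least 90 and every replicate individually at or above 90; inconclusive means only one of the two criteria met; inactive means neither criterion met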;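 further: higher luciferase means less miR-122 activity so hits act as miR-122 inhibitors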
CASP6 VEID inh: human caspase-6 inhibitors, primary screen, biochemical, VEID-R110 fluorescence, single point, set 2 | P55212 | purified caspase-6, Z-VEID-R110 cleavage fluorescence | inhibition, % at 12.5 µM | 0.53% of 350,000 active;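 active means mean inhibition across replicates at least about 35%, with every replicate also reaching that limit, limit read from the data; inconclusive means only one of the two criteria met; inactive means neither criterion met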;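 further: 0% = median of neutral control wells and 100% = no fluorescence left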
Target sequence (P55212 24-179 limits assumed): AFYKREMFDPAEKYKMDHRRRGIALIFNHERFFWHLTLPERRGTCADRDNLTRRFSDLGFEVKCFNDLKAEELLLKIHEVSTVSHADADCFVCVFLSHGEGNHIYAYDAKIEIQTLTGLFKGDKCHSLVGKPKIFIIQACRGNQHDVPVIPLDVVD
Target sequence (P55212 194-293 limits assumed): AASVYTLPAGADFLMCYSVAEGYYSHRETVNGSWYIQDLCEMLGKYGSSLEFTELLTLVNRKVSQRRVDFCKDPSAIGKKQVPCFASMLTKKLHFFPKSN
MLL AF4-AF9 inh: inhibitors of AF4 peptide binding to AF9, primary screen, biochemical, AlphaScreen, biotin-AF4 peptide, FLAG-AF9, single point | inhibition, % at 10 µM | 0.47% of 350,000 active | AID 651704, 2012;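 active means every replicate reaching a set inhibition limit, whatever the replicate mean, cut at about 25% in these data; inconclusive means mean inhibition reaches that limit but some replicates miss it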;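 further: 0% = plate neutral control median and 100% = total signal loss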
CASP1 counter: human caspase-1 inhibitors, dose response, selectivity assay for caspase-6 inhibitor project, biochemical, Z-YVAD-R110 fluorescence, cherry-pick, set 2; 100 tested, under 10 active; activity change, negative = inhibition, % at 35 µM; purified caspase-1, Z-YVAD-R110 cleavage fluorescence; shares compounds with CASP6 VEID inh; AID 743289, 2014;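 active means compounds lowering fluorescence whose fitted half-maximal concentration is no more than twice their top tested dose; inconclusive means flat fit with 30 to 70% inhibition, or poor fit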
Target sequence (P29466 whole entry, looked up): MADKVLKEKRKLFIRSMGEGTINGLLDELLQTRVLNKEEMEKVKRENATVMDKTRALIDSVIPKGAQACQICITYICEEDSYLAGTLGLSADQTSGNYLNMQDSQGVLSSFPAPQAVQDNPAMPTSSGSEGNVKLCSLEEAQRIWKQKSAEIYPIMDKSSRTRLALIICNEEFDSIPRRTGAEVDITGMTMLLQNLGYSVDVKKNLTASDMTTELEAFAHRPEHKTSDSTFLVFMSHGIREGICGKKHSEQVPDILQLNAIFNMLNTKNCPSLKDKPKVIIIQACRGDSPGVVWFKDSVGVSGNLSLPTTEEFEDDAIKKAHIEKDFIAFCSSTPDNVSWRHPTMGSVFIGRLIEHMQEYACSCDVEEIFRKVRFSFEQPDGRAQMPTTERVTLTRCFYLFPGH
AlphaScreen art: AlphaScreen signal interference with preloaded methylated product, dose response, artefact control for NSD2 inhibitor project, biochemical, cherry-picked samples | shares compounds with NSD2 HMT inh | AlphaScreen artifact counterscreen, preloaded methylated H4 peptide | AC35, µM (doses to about 10 µM), without a hit: at the top dose activity change, negative = signal loss | 9.4% of 1,500 active | AID 1053174, 2014; call rule not given here
Starred values were filed as active, the others as inactive; ? = inconclusive; · = not tested or not shown; [ ] = another dose, or the depositor's remark. Only some compounds are listed: those with a hit (about 1.5% of all), similar ones and a draw of the others.

SMILES | RAD52 inh | NSD2 HMT inh | miR122 inh | CASP6 VEID inh | MLL AF4-AF9 inh | AlphaScreen art | others
CC1(C)NC(=O)N(CCCOc2ccccc2Br)C1=O | · | 69.6* | -5.5 | · | · | -2.1%
N#C/C(=C\c1ccc(O)c(O)c1)C(=O)Nc1cccc2ncccc12 | -0.3 | 115.0* | -2.8 | 58.3* | 10.7 | 4.84µM*
O=c1c(O)cccc2cc(O)c(O)c(O)c12 | 3.4 | 127.5* | -12.3 | 97.5* | 1.3 | 1.58µM* | CASP1 counter=-9.7
Cc1cc(=O)n(-c2ccc3ccccc3n2)[nH]1 | · | 85.9* | 3.9 | · | · | -5.1%
O=C1Nc2cc(S(=O)(=O)N3CCCC3)ccc2N2CCCC12 (configuration not stated) | · | · | -1.5 | · | · | ·
C[C@@H]1CN([C@@H](C)CO)C(=O)Cc2cc(NC(=O)Nc3ccc4c(c3)OCO4)ccc2O[C@H]1CN(C)C | 9.6 | · | 2.2[16.7 µM] | -2.7 | 5.4 | ·
C[C@H]1CN([C@@H](C)CO)C(=O)Cc2cc(NS(C)(=O)=O)ccc2O[C@H]1CN(C)S(=O)(=O)c1ccccc1 | 5.4 | · | -1.2[16.7 µM] | -1.1 | -1.9 | ·
CCOC(=O)Nc1ccc(=O)n(Cc2c(Cl)cccc2Cl)c1 | · | 84.6* | 17.8 | · | · | -4.4%
COCC(=O)Nc1ccc(N2CCOCC2)c(S(=O)(=O)Nc2ccc(OC)cc2)c1 | -16.1 | -1.0 | 75.8 | -0.5 | 5.6 | ·
O=C(CN1CCOCC1)NNc1c2ccccc2nc2ccccc12 | 14.5 | -0.4 | · | -0.6 | 5.6 | ·
CC1(C)NC(=O)N(CCOc2cccc(Cl)c2Cl)C1=O | · | -2.8 | -4.1 | · | · | ·
COc1ccccc1S(=O)(=O)N(C)C[C@@H]1OCc2ccccc2-c2ccccc2C(=O)N([C@H](C)CO)C[C@@H]1C | -15.6 | · | · | 0.8 | -3.6 | ·
Cc1ccc(-n2c(C)c(C)c3c(N)ncnc32)cc1 | 2.3 | 66.8* | -3.2 | -0.4 | 12.8 | -6.6%
NC(=O)c1ccc(-n2nnnc2SCC(=O)c2ccc(O)c(O)c2)cc1 | -12.2 | 88.8* | 128.7* | 17.2 | -3.7 | -5.1%
COc1ccc(NC(=O)N2CCCCN3[C@H](CO)[C@H](c4ccc(C5=CCCC5)cc4)[C@@H]3C2)cc1 | 4.3 | · | 15.5[16.7 µM] | -0.8 | -5.7 | ·
C[C@@H]1CN([C@@H](C)CO)C(=O)Cc2cc(NS(=O)(=O)c3cn(C)cn3)ccc2O[C@@H]1CN(C)C | -13.9 | · | -1.1[16.7 µM] | 0.9 | -1.7 | ·
CC(C)N(Cc1ccccc1)C(=O)C1CCCN(c2ncnc3c2nc2n3CCCCC2)C1 (configuration not stated) | -3.1 | 53.9* | -3.0 | -2.7 | 1.6 | -3.4%
CCOc1c(O)ccc(/C=C2\SC(=S)NC2=O)c1[N+](=O)[O-] | -23.8 | 52.9* | · | 61.4* | -5.6 | -4.7% | CASP1 counter=8.7
CCNC(=O)[C@@H]1[C@@H](CO)[C@@H]2Cn3c(ccc(-c4cccc(F)c4)c3=O)[C@@H]2N1Cc1cc(F)ccc1F | -8.3 | · | · | 0.2 | 2.0 | ·
COc1ccc(S(=O)(=O)Nc2cccc3c2O[C@@H](CN(C)S(=O)(=O)c2ccc(OC)cc2)[C@@H](C)CN([C@H](C)CO)C3=O)cc1 | · | · | · | 0.1 | 1.5 | ·
[N-]=[N+]=Nc1ccccc1C[C@]1(C(=O)NCc2ccccc2)COC(c2ccc(OCCCO)cc2)=N1 | -28.6 | · | · | -3.2 | 1.3 | ·
CCn1cnc2c1c(=O)n(CC(=O)O)c(=O)n2Cc1ccccc1 | -4.8 | 113.0* | · | -2.7 | -0.1 | -0.6%
O=C(COC(=O)c1ccc([N+](=O)[O-])s1)Nc1ccccc1 | · | 69.3* | -3.9 | · | · | -0.7% | CASP1 counter=0.0
O=C(N/N=C/c1cc2c(cc1[N+](=O)[O-])OCO2)c1ccccn1 | -19.8 | 53.5* | 1.3 | 4.7 | 11.3 | -4.2%
CN1C(=O)c2cc(NC(=O)c3ccc(F)cc3)ccc2OC[C@@H]2O[C@H](CC(=O)NCC3CCCCC3)CC[C@@H]21 | -1.1 | · | 28.7[16.7 µM] | -0.9 | -0.6 | ·
SMILES | RAD52 inh | NSD2 HMT inh | miR122 inh | CASP6 VEID inh | MLL AF4-AF9 inh | AlphaScreen art | others
Cc1cccc(-n2c(Cn3nc(C)c([N+](=O)[O-])c3C)n[nH]c2=S)c1 | · | 124.7* | -4.2 | · | · | 1.8%
NC1=CC(=O)C(=O)c2ccccc21 | -30.4 | 100.3* | 21.2 | 40.9* | -0.1 | -0.7%
CN1C(=O)[C@@H]2[C@@H](CC(COc3ccccc3)=C3[C@@H](c4ccccc4)OB(O)C[C@@H]32)C1=O | 6.0 | · | · | 1.5 | -0.9 | ·
Oc1cc2c(cc1O)[C@H]1c3ccc(O)c(O)c3OC[C@@]1(O)C2 | -14.3 | 109.3* | -1.3 | 37.4* | ? | 4µM* | CASP1 counter=-1.7
CN(C)C(=O)[C@@H]1[C@@H](CO)[C@@H]2Cn3c(ccc(C4=CCCC4)c3=O)[C@H]1N2CC1CCOCC1 | 3.4 | · | · | 2.2 | -16.3 | ·
CCC(C)NC(=S)Nc1ccc2nc(N3CCN(CC)CC3)cc(C)c2c1 (configuration not stated) | 44.5 | · | 17.0 | -26.6 | 10.7 | ·
CCOc1ccccc1NCc1nnc(-c2ccccc2)o1 | -3.3 | 65.6* | 3.0 | 10.5 | -2.0 | -1.9%
O=C(Nc1ccccc1)N1CC(=O)N2[C@H](CO)[C@@H](c3ccc(C#Cc4cccnc4)cc3)[C@@H]2C1 | -22.5 | · | · | -1.4 | -1.5 | ·
CC1CN(c2nc3c(c(=O)n(Cc4ccc(Cl)cc4)c(=O)n3C)n2C)CC(C)O1 (configuration not stated) | 0.8 | 116.0* | 14.6 | 0.4 | · | -1.1%
Cc1ccc2[nH]c3c(c2c1)CN(C(=O)CN(C)CC1OCCO1)CC3 | · | 63.6* | -0.5 | · | · | -4.9%
COc1ccc(S(=O)(=O)N[C@@H]2CC[C@H](CC(=O)NCc3ccccc3F)O[C@@H]2CO)cc1 | -11.1 | · | · | -0.1 | -0.2 | ·
C[C@H](CO)N1C[C@H](C)[C@H](CN(C)Cc2ccc(C(=O)O)cc2)Oc2ccc(NC(=O)Cn3cnnn3)cc2C1=O | 15.3 | · | -1.0[16.7 µM] | 1.9 | -2.8 | ·
CNC(=O)C[C@@H]1CC[C@@H]2[C@@H](COc3ccc(NC(=O)Nc4ccccc4F)cc3C(=O)N2C)O1 | · | · | -4.6[16.7 µM] | · | · | ·
Cc1cccc(C)c1NC(=O)c1ccc(-n2cnnn2)cc1 | · | -7.3 | 4.8 | · | · | ·
COCCOC(=O)C1=C(C)NC(C)=C(C(=O)OC(C)C)C1c1cccc([N+](=O)[O-])c1 (configuration not stated) | -6.3 | 74.6* | 5.8 | · | 11.8 | -3.2%
CN1C(=O)/C(=C/c2ccc(-c3ccccc3[N+](=O)[O-])o2)SC1=Nc1ccc(Cl)c(C(=O)O)c1 | · | 116.8* | 3.2 | · | · | -3.8%
